# PubChem BioAssay (EPA / NIEHS)
# Results filed as inconclusive are left out. A structure can be active in one record and inactive in another. Active and inactive are the calls of the source. The calls were made as follows, unless noted: active = hit-call score of the fitted dose curve at least 0.9, where 1 is the maximum; inactive = score below 0.9.
# Columns and labels:
# [1] = read-out: Interleukin-8 (IL8), CXCL8 (gene 3576); experiment: BSK_3C_IL8: BioMAP Diversity Plus: 3C Assay for Interleukin-8 (IL8) Biomarker Activity (AID 2283020); details: primary human endothelial cells (HUVEC); actives raise or lower the signal
# Procedure, shortened: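 Using DMSO-treated wells as the baseline, bidirectional curve fitting was applied to ELISA-measured IL-8 from human umbilical vein endothelial cultures sampled 24 h after compound addition.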
# [2] = read-out: Monokine induced gamma interferon (MIG), CXCL9 (gene 4283); experiment: BSK_3C_MIG: BioMAP Diversity Plus: 3C Assay for Monokine induced gamma interferon (MIG) Biomarker Activity (AID 2283021); details: primary human endothelial cells (HUVEC); actives raise or lower the signal
# Procedure, shortened: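 ELISA-measured MIG in dosed HUVEC 3C cultures at 24 h, analysed by bidirectional fitting with DMSO defining baseline activity.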
# [3] = BSK_3C_SRB: Viability Assessment in the BioMAP Diversity Plus: 3C Assay (AID 2283023); details: primary human endothelial cells (HUVEC);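 also: fitted both ways against DMSO so a hit may be signal rise or drop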
# Procedure, shortened: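 HUVEC, 24 h post-dose; 10% TCA fix, 0.1% SRB stain, A560 nm. Bidirectional curve fit vs DMSO negative control.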
# [4] = read-out: Matrix Metallopeptidase 1 (MMP1), MMP1 (gene 4312); experiment: BSK_BE3C_MMP1: BioMAP Diversity Plus: BE3C Assay for Matrix Metallopeptidase 1 (MMP1) Biomarker Activity (AID 2283024); details: primary human bronchial epithelial cells; actives raise or lower the signal
# Procedure, shortened: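 In this multiplexed primary-cell system, human bronchial epithelium received chemicals for 24 h before an ELISA for MMP1. Values reflect bidirectional fits normalised to the DMSO baseline.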
# [5] = BSK_3C_Vis: BioMAP Diversity Plus: 3C Assay for Morphology Visualization (AID 2283025); details: primary human endothelial cells (HUVEC);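 also: fitted both ways so gain or loss versus DMSO counts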;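 as to AC50: light microscopy image of cell morphology used as background control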
# Procedure, shortened: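 Light-microscopy morphology readout, 24 h exposure, human primary umbilical vein endothelium; analysed relative to DMSO with bidirectional fitting.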
# [6] = read-out: Pselectin, SELP (gene 6403); experiment: BSK_4H_Pselectin: BioMAP Diversity Plus: 4H Assay for Pselectin Biomarker Activity (AID 2283026); details: primary human endothelial cells (HUVEC); actives raise or lower the signal
# Procedure, shortened: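 Bidirectional fits against DMSO gave the endpoint. Cells: primary human umbilical vein endothelium, chemical-treated for 24 h before ELISA detection of P-selectin.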
# [7] = BSK_4H_SRB: Viability Assessment in the BioMAP Diversity Plus: 4H Assay (AID 2283027); details: primary human endothelial cells (HUVEC);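 also: cells exposed to compound for 24 h before staining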
# Procedure, shortened: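 Cytotoxicity read-out in primary human endothelial cells: after 24 h compound exposure, cells were TCA-fixed (10%), stained with 0.1% SRB and absorbance taken at 560 nm. Values fitted in both directions relative to DMSO.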
# [8] = read-out: Thrombomodulin, THBD (gene 7056); experiment: BSK_3C_Thrombomodulin: BioMAP Diversity Plus: 3C Assay for Thrombomodulin Biomarker Activity (AID 2283029); details: primary human endothelial cells (HUVEC); actives raise or lower the signal
# Procedure, shortened: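 In a multiplexed primary-cell system, human umbilical vein endothelium received chemical and was assayed 24 h later for thrombomodulin by ELISA. Parallel cultures were SRB-stained (0.1% SRB after 10% TCA fixation, read at 560 nm) to flag cytotoxicity.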
# [9] = read-out: Urokinase-type plasminogen activator receptor (uPAR), PLAUR (gene 5329); experiment: BSK_4H_uPAR: BioMAP Diversity Plus: 4H Assay for Urokinase-type plasminogen activator receptor (uPAR) Biomarker Activity (AID 2283030); details: primary human endothelial cells (HUVEC); actives raise or lower the signal
# Procedure, shortened: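 HUVEC, 24 h post-dose; uPAR by ELISA; bidirectional fit vs DMSO baseline.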
# [10] = read-out: Vascular endothelial growth factor receptor 2 (Homo sapiens) (UniProt P35968); experiment: BSK_4H_VEGFRII: BioMAP Diversity Plus: 4H Assay for Vascular endothelial growth factor receptor 2 (VEGFR2) Biomarker Activity (AID 2283031); details: primary human endothelial cells (HUVEC); actives raise or lower the signal
# Procedure, shortened: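 HUVEC (human primary), 4H system; 24 h post-dose; VEGFRII by ELISA; bidirectional curve fit vs DMSO baseline; gain or loss of signal scored.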
# [11] = read-out: Human Leukocyte Antigen - DR isotype (HLADR), HLA-DRA (gene 3122); experiment: BSK_BE3C_HLADR: BioMAP Diversity Plus: BE3C Assay for Human Leukocyte Antigen - DR isotype (HLADR) Biomarker Activity (AID 2283032); details: primary human bronchial epithelial cells; actives raise or lower the signal
# Procedure, shortened: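 BioMAP BE3C format: human bronchial epithelium, 24 h compound treatment, ELISA detection of HLA-DR, with bidirectional analysis relative to DMSO.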
# [12] = read-out: Vascular cell adhesion molecule 1 (VCAM1), VCAM1 (gene 7412); experiment: BSK_4H_VCAM1: BioMAP Diversity Plus: 4H Assay for Vascular cell adhesion molecule 1 (VCAM1) Biomarker Activity (AID 2283033); details: primary human endothelial cells (HUVEC); actives raise or lower the signal;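 also: cell-surface VCAM-1 protein measured by ELISA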
# Procedure, shortened: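 In this human endothelial (HUVEC) system, biomarker ELISA was run 24 h after compound addition, and total protein in parallel wells was assessed by SRB at 560 nm; DMSO served as negative control.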
# [13] = read-out: Interferon-gamma inducible Protein 10 (IP10), CXCL10 (gene 3627); experiment: BSK_BE3C_IP10: BioMAP Diversity Plus: BE3C Assay for Interferon-gamma inducible Protein 10 (IP10) Biomarker Activity (AID 2283034); details: primary human bronchial epithelial cells; actives raise or lower the signal
# Procedure, shortened: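 BE3C cells (human bronchial epithelial, primary); 24 h exposure; ELISA for IP-10; DMSO-referenced bidirectional fit.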
# [14] = read-out: Monokine induced gamma interferon (MIG), CXCL9 (gene 4283); experiment: BSK_BE3C_MIG: BioMAP Diversity Plus: BE3C Assay for Monokine induced gamma interferon (MIG) Biomarker Activity (AID 2283035); details: primary human bronchial epithelial cells; actives raise or lower the signal;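 also: MIG protein measured by ELISA in BE3C cultures after 24 h of dosing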
# Procedure, shortened: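 ELISA quantified MIG after 24 h exposure of primary bronchial epithelial cultures, analysed in both directions relative to DMSO. Cytotoxicity tracked in parallel cultures by sulforhodamine B staining.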
# [15] = read-out: Transforming growth factor beta 1 (TGFb1), TGFB1 (gene 7040); experiment: BSK_BE3C_TGFb1: BioMAP Diversity Plus: BE3C Assay for Transforming growth factor beta 1 (TGFb1) Biomarker Activity (AID 2283036;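 also: TGF-b1 protein level measured by ELISA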); details: primary human bronchial epithelial cells; actives raise or lower the signal
# Procedure, shortened: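 TGF-b1 measured via ELISA, 24 h after chemical dosing of human bronchial epithelial cells (BE3C). Overt cytotoxicity assessed in parallel by SRB (0.1%, TCA-fixed, 560 nm); analysis bidirectional relative to DMSO.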
# [16] = read-out: Plasminogen activator inhibitor-1 (PAI1), SERPINE1 (gene 5054); experiment: BSK_BE3C_PAI1: BioMAP Diversity Plus: BE3C Assay for Plasminogen activator inhibitor-1 (PAI1) Biomarker Activity (AID 2283037); details: primary human bronchial epithelial cells; actives raise or lower the signal
# Procedure, shortened: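 In this multiplexed primary-cell system, bronchial epithelial cells receive test chemical and are sampled at 24 h. PAI-1 is read by ELISA, with DMSO serving as negative control for bidirectional fitting.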
# [17] = read-out: urokinase plasminogen activator (uPA), PLAU (gene 5328); experiment: BSK_BE3C_uPA: BioMAP Diversity Plus: BE3C Assay for urokinase plasminogen activator (uPA) Biomarker Activity (AID 2283038); details: primary human bronchial epithelial cells; actives raise or lower the signal;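 also: uPA protein level quantified by ELISA in cell cultures; uPA read one day after compound addition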
# Procedure, shortened: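 ELISA read-out of uPA in human lung primary bronchial epithelial cultures, 24 h post-dosing. Gain or loss of signal fitted bidirectionally relative to DMSO baseline; cytotoxicity checked in parallel cultures via SRB total protein stain.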
# [18] = read-out: Urokinase-type plasminogen activator receptor (uPAR), PLAUR (gene 5329); experiment: BSK_BE3C_uPAR: BioMAP Diversity Plus: BE3C Assay for Urokinase-type plasminogen activator receptor (uPAR) Biomarker Activity (AID 2283039); details: primary human bronchial epithelial cells; actives raise or lower the signal;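 also: uPAR protein level measured by ELISA on the cells; cells exposed to compound for one day before measurement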
# Procedure, shortened: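 Chemically treated human bronchial epithelial cells (lung primary) are assayed for uPAR by ELISA after 24 h, with data fitted in both directions using DMSO as negative control.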
# [19] = biological target: human Vitamin D Receptor (VDR), VDR (gene 7421) (UniProt P11473); experiment: ATG_VDR_TRANS: Attagene TRANS-FACTORIAL HepG2 Assay for human Vitamin D Receptor (VDR) (AID 2283022; active = hit-call score of the fitted dose curve at least 0.9, where 1 is the maximum)
# human Vitamin D Receptor (VDR), VDR (gene 7421), sequence (P11473 whole entry, looked up, the tested form may be a part): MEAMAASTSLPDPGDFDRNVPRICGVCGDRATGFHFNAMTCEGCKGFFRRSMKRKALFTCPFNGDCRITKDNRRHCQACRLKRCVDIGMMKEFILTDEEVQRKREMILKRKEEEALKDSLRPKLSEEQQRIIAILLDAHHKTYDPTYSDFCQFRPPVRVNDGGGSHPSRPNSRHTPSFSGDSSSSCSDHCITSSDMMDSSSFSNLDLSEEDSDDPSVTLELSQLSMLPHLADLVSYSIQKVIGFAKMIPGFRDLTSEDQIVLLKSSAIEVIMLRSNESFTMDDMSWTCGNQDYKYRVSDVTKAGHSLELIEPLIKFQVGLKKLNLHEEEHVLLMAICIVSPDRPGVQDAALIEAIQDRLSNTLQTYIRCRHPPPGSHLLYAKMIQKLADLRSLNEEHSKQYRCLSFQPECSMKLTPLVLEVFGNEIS
# Procedure, shortened: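 RT-PCR/capillary electrophoresis read-out of reporter mRNA induction in transiently transfected HepG2; 24 h dosing; chimeric NR-Gal4 (TRANS format); gain-of-signal fit against DMSO baseline.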
# [20] = BSK_BE3C_SRB: Viability Assessment in the BioMAP Diversity Plus: BE3C Assay (AID 2283028); details: primary human bronchial epithelial cells
# Procedure, shortened: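 Primary human bronchial epithelium; chemical dosing, 24 h; 10% TCA fix, 0.1% SRB stain, A560; bidirectional fit vs DMSO baseline.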
smiles,measurement,setting,value
O=C(c1ccccc1)c1ccc(O)cc1O,outcome,[1],inactive
same,outcome,[2],inactive
same,outcome,[3],inactive
same,outcome,[4],inactive
same,outcome,[5],inactive
same,outcome,[6],inactive
same,outcome,[7],inactive
same,outcome,[8],inactive
same,outcome,[9],inactive
same,outcome,[10],inactive
same,outcome,[11],inactive
same,outcome,[12],inactive
same,outcome,[13],inactive
same,outcome,[14],inactive
same,outcome,[15],inactive
same,outcome,[16],inactive
same,outcome,[17],inactive
same,outcome,[18],inactive
O=C=NCc1cccc(CN=C=O)c1,outcome,[1],inactive
same,outcome,[2],inactive
same,outcome,[3],inactive
same,outcome,[4],inactive
same,outcome,[5],inactive
same,outcome,[7],inactive
same,outcome,[8],inactive
same,outcome,[9],inactive
same,outcome,[10],inactive
same,outcome,[11],inactive
same,outcome,[12],inactive
same,outcome,[13],inactive
same,outcome,[14],inactive
same,outcome,[15],inactive
same,outcome,[16],inactive
same,outcome,[17],inactive
same,outcome,[18],inactive
C[Si](Cl)(Cl)CCC(F)(F)C(F)(F)C(F)(F)C(F)(F)C(F)(F)C(F)(F)F,outcome,[1],inactive
same,outcome,[2],inactive
same,outcome,[19],inactive
same,outcome,[3],inactive
same,outcome,[4],inactive
same,outcome,[7],inactive
same,outcome,[8],inactive
same,AC50,[9],0.0248 µM (active)
same,outcome,[9],inactive
same,outcome,[10],inactive
same,outcome,[11],inactive
same,outcome,[12],inactive
same,outcome,[13],inactive
same,outcome,[14],inactive
same,outcome,[16],inactive
same,outcome,[17],inactive
same,outcome,[18],inactive
CCOC(C=C(C)CCC=C(C)C)OCC,AC50,[5],37.1 µM (active)
same,outcome,[15],inactive
NC(=O)C(F)(F)C(F)(F)C(F)(F)C(F)F,outcome,[6],inactive
same,outcome,[20],inactive
CCc1cc(Cc2cc(CC)c(N)c(CC)c2)cc(CC)c1N,outcome,[19],inactive
O=c1cccc[nH]1,outcome,[19],inactive
F[Si-2](F)(F)(F)(F)F,outcome,[19],inactive
CCC(Cc1c(I)cc(I)c(N)c1I)C(=O)O (configuration not stated),outcome,[19],inactive
CCCCCCCCCCCC(=O)Cl,outcome,[19],inactive
CC1=CCC(=O)O1,outcome,[19],inactive
CCOC(OCC)OCC,outcome,[19],inactive
Nc1c(Br)cc([N+](=O)[O-])cc1Br,outcome,[19],inactive
CN(C)C(C)(C)CO,outcome,[19],inactive
Cc1cc(=O)[nH]c(C(C)C)n1,outcome,[19],inactive
OCCC(O)CO (configuration not stated),outcome,[19],inactive
CC(C)C(=O)OCc1ccccc1,outcome,[19],inactive
CCCCCCCCCc1ccc(OCCO)cc1,outcome,[19],inactive
CSc1ccc(O)cc1C,outcome,[19],inactive
Cc1ccc2c(c1)OCC(=O)CO2,outcome,[19],inactive
C=CCOC(=O)CC(C)C,outcome,[19],inactive
OCCCc1cccnc1,outcome,[19],inactive
CCCCCCCC/C=C\CCCCCCCC(=O)OCC(O)CO (configuration not stated),outcome,[19],inactive
OCC1CCCO1 (configuration not stated),outcome,[19],inactive
Oc1ccc2c(c1)CCC2,outcome,[19],inactive
CN(N=O)C(=O)N[C@@H]1[C@@H](O)[C@H](O)[C@@H](CO)O[C@@H]1O,outcome,[19],inactive
CO[Si](CCCOCC1CO1)(OC)OC (configuration not stated),outcome,[19],inactive
Cc1ccc(O)cn1,outcome,[19],inactive
CN1CN(C)CN(C)C1,outcome,[19],inactive
O=C1c2ccccc2C(=O)c2c(Cl)cccc21,outcome,[19],inactive
c1ccc(C[P+](c2ccccc2)(c2ccccc2)c2ccccc2)cc1,outcome,[19],inactive
CC(=O)c1ccccc1N,outcome,[19],inactive
COCCC(=O)OC,outcome,[19],inactive
CCn1c2ccccc2c2ccccc21,outcome,[19],inactive
CCCCOC(=O)C(C)O (configuration not stated),outcome,[19],inactive
CC(C)Nc1ccc(NC(C)C)c2c1C(=O)c1ccccc1C2=O,outcome,[19],inactive
